The source of these data is PubChem BioAssay AID1952 (The Scripps Research Institute Molecular Screening Center, 2009).

Among all 2,400 compounds or so, about 1,200 (50%) were called active. The set was probably picked from earlier hits. These entries were drawn from the full list. A number with no mark means an inactive call. Rule as the data show it: active = inhibition above about 24%; inactive = the rest.

Sequence of Neuropeptides B/W receptor type 1 (Homo sapiens) (P48145 whole entry, looked up): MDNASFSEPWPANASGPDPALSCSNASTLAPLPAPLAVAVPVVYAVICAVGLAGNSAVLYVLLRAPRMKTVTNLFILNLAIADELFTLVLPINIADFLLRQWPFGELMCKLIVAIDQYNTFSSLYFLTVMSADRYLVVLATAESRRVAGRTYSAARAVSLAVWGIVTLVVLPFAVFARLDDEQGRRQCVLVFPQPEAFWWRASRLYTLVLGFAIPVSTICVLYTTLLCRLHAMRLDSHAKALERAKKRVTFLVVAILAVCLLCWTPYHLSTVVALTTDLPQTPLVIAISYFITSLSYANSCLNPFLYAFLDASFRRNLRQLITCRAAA

The test concerns the target Neuropeptides B/W receptor type 1 (Homo sapiens) (UniProt P48145). In words: blockers of human NPBW1 receptor – cell-based, fluorescence, single concentration, confirmation (AID 1952).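 Also: stimulated with the GPR7 agonist NPW; 0% = agonist plus vehicle and 100% = vehicle alone without agonist.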 Particulars: GPR7-expressing cells, calcium fluorescence antagonist mode; at 4.4 µM; hits give high values.
In general, inhibition refers to the share of the control response that was lost under treatment. In the case of `CCOc1ccc(-c2cc(C)[n+](CCN(CC)CC)c(-c3ccc(OCC)cc3)c2)cc1`, the inhibition is 41.8% (active).
Take `COc1ccc(Br)cc1CNCCc1cccc(Cl)c1`: the inhibition was 32.7% (active).
On to `CCOC(=O)C1(Cc2ccc(Cl)cc2)CCN(C(C)CCn2cccn2)CC1` (stereo not drawn), for which the inhibition is 18.4%.
